# Target: Mitogen-activated protein kinase 11 (Homo sapiens) (UniProt Q15759)
# Details: at 10 µM
# Chain of Mitogen-activated protein kinase 11 (Homo sapiens) (Q15759 whole entry): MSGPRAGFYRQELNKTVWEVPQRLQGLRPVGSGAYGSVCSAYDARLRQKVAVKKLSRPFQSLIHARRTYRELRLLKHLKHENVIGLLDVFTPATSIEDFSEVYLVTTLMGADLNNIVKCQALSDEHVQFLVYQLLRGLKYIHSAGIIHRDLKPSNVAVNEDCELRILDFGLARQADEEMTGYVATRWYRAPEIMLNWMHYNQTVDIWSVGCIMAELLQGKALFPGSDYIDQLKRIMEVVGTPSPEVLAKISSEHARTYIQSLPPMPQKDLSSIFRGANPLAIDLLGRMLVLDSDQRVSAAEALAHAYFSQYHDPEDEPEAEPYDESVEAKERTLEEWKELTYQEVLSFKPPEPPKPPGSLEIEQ
row,SMILES,residual activity [%]
1,COc1cc2ncnc(Nc3cccc(Cl)c3)c2cc1OC,45
2,Cn1c2ccccc2c2c3c(c4c5ccccc5n(CCC#N)c4c21)CNC3=O,100
3,NCCNc1ncc(C(N)=O)c(Nc2cccc(C(F)(F)F)c2)n1,104
4,CC(C)c1nn(-c2c(Cl)cccc2Cl)c2nc(Cc3ccc(OCCO)cc3)[nH]c(=O)c12,105
5,O=C1C(Cl)=C(N2C(=O)CCC2=O)C(=O)c2ccccc21,92

# Target: T1, Mitogen-activated protein kinase 13 (Homo sapiens) (UniProt O15264)
# T1 sequence (whole entry): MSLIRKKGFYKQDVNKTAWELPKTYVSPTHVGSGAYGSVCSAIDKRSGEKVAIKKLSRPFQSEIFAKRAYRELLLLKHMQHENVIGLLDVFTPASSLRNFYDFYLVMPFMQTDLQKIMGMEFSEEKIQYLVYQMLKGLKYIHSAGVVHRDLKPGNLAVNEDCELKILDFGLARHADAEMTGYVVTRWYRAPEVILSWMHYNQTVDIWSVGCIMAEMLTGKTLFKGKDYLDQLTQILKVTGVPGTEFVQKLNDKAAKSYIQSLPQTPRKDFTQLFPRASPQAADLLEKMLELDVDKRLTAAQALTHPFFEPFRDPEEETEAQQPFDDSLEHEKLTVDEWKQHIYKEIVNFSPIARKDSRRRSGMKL
# Details: at 1 µM
row,SMILES,residual activity [%]
1,O=C(Nc1nc2ccccc2n1CCN1CCOCC1)c1cccc([N+](=O)[O-])c1,109
2,c1ccc(-c2cnc(Nc3ccc(OCCN4CCCC4)cc3)s2)cc1,103
3,CCCCc1c(-c2ccc(O)cc2)[nH]c2nccnc12,98
4,Cc1cc(C)c(/C=C2\C(=O)Nc3ccccc32)[nH]1,124
5,COc1cc2ncnc(Nc3cccc(Cl)c3)c2cc1OC,118
6,Cn1c2ccccc2c2c3c(c4c5ccccc5n(CCC#N)c4c21)CNC3=O,99
7,N#C/C(=C\c1ccc(O)c(O)c1)C(=O)NCc1ccccc1,125
8,O=C1NC(=O)C(c2cn(CCCO)c3ncccc23)=C1c1cnccn1,99
9,O=c1cc(N2CCOCC2)oc2c(-c3ccccc3)cccc12,101
10,NCCNc1ncc(C(N)=O)c(Nc2cccc(C(F)(F)F)c2)n1,114
11,N#C/C(=C1/Nc2ccccc2S1)c1ccnc(NCCc2cccnc2)n1,78
12,O=C1C(Cl)=C(N2C(=O)CCC2=O)C(=O)c2ccccc21,95

# Target: T1, Mitogen-activated protein kinase 13 (Homo sapiens)
# Details: at 10 µM
row,SMILES,residual activity [%]
1,O=C(Nc1nc2ccccc2n1CCN1CCOCC1)c1cccc([N+](=O)[O-])c1,87
2,c1ccc(-c2cnc(Nc3ccc(OCCN4CCCC4)cc3)s2)cc1,103
3,NC(=O)c1cccc(-c2cc(Nc3ccc(OC(F)(F)F)cc3)ncn2)c1,96
4,CCCCc1c(-c2ccc(O)cc2)[nH]c2nccnc12,88
5,Nc1n[nH]c2nc3ccccc3nc12,98
6,COc1cc2ncnc(Nc3cccc(Cl)c3)c2cc1OC,109
7,O=C1NC(=O)C(c2c[nH]c3ccccc23)=C1c1c[nH]c2ccccc12,99
8,O=C1NC(=O)C(c2cn(CCCO)c3ncccc23)=C1c1cnccn1,94
9,O=c1cc(N2CCOCC2)oc2c(-c3ccccc3)cccc12,71
10,NCCNc1ncc(C(N)=O)c(Nc2cccc(C(F)(F)F)c2)n1,101
11,N#C/C(=C1/Nc2ccccc2S1)c1ccnc(NCCc2cccnc2)n1,48
12,CC(C)c1nn(-c2c(Cl)cccc2Cl)c2nc(Cc3ccc(OCCO)cc3)[nH]c(=O)c12,59
13,O=C1C(Cl)=C(N2C(=O)CCC2=O)C(=O)c2ccccc21,92
14,COc1ccc2c(c1)c(C1=C(c3c[nH]c4ccccc34)C(=O)NC1=O)cn2CCCN(C)C,100

# Target: T2, Serine/threonine-protein kinase Sgk1 (Homo sapiens) (UniProt O00141)
# T2 sequence (whole entry): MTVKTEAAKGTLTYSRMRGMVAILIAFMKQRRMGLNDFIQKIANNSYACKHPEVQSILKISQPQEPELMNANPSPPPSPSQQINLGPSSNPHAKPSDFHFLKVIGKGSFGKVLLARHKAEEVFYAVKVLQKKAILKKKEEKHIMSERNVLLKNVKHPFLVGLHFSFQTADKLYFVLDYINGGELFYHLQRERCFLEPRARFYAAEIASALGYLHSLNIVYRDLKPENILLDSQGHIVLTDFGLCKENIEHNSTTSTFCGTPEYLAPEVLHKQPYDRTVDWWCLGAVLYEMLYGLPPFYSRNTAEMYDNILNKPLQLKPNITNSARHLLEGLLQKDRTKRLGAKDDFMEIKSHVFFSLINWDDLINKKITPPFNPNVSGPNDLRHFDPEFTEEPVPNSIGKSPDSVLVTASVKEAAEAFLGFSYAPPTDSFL
# Details: at 1 µM
row,SMILES,residual activity [%]
1,CCN(CC)CCNC(=O)c1c(C)[nH]c(/C=C2\C(=O)Nc3ccc(Cl)cc32)c1C,59
2,O=C1NC(=O)C(c2cn(CCCn3ccnc3)c3ccccc23)=C1Nc1ccccc1,46
3,CCOc1nc(NC(=O)Cc2cc(OC)ccc2OC)cc(N)c1C#N,79
4,O=S(=O)(c1cccc2cnccc12)N1CCCNCC1,84
5,CC(C)N(CCC(=O)c1ccc2ccccc2c1)Cc1ccccc1,78
6,COc1ccc(Cl)cc1NC(=O)Nc1cc(C)nc2ccccc12,80
7,COc1cc2ncnc(Nc3cccc(Cl)c3)c2cc1OC,89
8,O=C1NC(=O)C(c2c[nH]c3ccccc23)=C1c1c[nH]c2ccccc12,76
9,Cn1c2ccccc2c2c3c(c4c5ccccc5n(CCC#N)c4c21)CNC3=O,82
10,N#C/C(=C\c1ccc(O)c(O)c1)C(=O)NCc1ccccc1,79
11,O=c1cc(N2CCOCC2)oc2c(-c3ccccc3)cccc12,75
12,O=C(c1cc2cc(O)ccc2[nH]1)c1cc2cc(O)ccc2[nH]1,68
13,NCCNc1ncc(C(N)=O)c(Nc2cccc(C(F)(F)F)c2)n1,81
14,CC(C)c1nn(-c2c(Cl)cccc2Cl)c2nc(Cc3ccc(OCCO)cc3)[nH]c(=O)c12,99
15,O=C1C(Cl)=C(N2C(=O)CCC2=O)C(=O)c2ccccc21,90
16,COc1ccc2c(c1)c(C1=C(c3c[nH]c4ccccc34)C(=O)NC1=O)cn2CCCN(C)C,107

# Target: T2, Serine/threonine-protein kinase Sgk1 (Homo sapiens)
# Details: at 10 µM
row,SMILES,residual activity [%]
1,CCN(CC)CCNC(=O)c1c(C)[nH]c(/C=C2\C(=O)Nc3ccc(Cl)cc32)c1C,23
2,O=C1NC(=O)C(c2cn(CCCn3ccnc3)c3ccccc23)=C1Nc1ccccc1,14
3,CCOc1nc(NC(=O)Cc2cc(OC)ccc2OC)cc(N)c1C#N,100
4,NC(=O)c1cccc(-c2cc(Nc3ccc(OC(F)(F)F)cc3)ncn2)c1,159
5,CC(C)N(CCC(=O)c1ccc2ccccc2c1)Cc1ccccc1,100
6,COc1ccc(Cl)cc1NC(=O)Nc1cc(C)nc2ccccc12,73
7,O=C(Nc1ccc(Cl)cc1)c1ccccc1NCc1ccncc1,128
8,COc1cc2ncnc(Nc3cccc(Cl)c3)c2cc1OC,113
9,O=C1NC(=O)C(c2c[nH]c3ccccc23)=C1c1c[nH]c2ccccc12,65
10,Cn1c2ccccc2c2c3c(c4c5ccccc5n(CCC#N)c4c21)CNC3=O,40
11,N#C/C(=C\c1ccc(O)c(O)c1)C(=O)NCc1ccccc1,32
12,O=C(c1cc2cc(O)ccc2[nH]1)c1cc2cc(O)ccc2[nH]1,28
13,NCCNc1ncc(C(N)=O)c(Nc2cccc(C(F)(F)F)c2)n1,129
14,CC(C)c1nn(-c2c(Cl)cccc2Cl)c2nc(Cc3ccc(OCCO)cc3)[nH]c(=O)c12,103
15,O=C1C(Cl)=C(N2C(=O)CCC2=O)C(=O)c2ccccc21,100
16,COc1ccc2c(c1)c(C1=C(c3c[nH]c4ccccc34)C(=O)NC1=O)cn2CCCN(C)C,56

# — ChEMBL document CHEMBL2218924, “A broad activity screen in support of a chemogenomic map for kinase signalling research and drug discovery” (Biochem J, 2013)
